Results on 29 compounds are retold here after article PMC7826789 (International Journal of Molecular Sciences, 2021).

Each structure is given as a SMILES string.

Take `COC(=O)Nc1nc2ccc(Oc3ccc(NC(=O)Nc4cc(C(F)(F)F)ccc4F)cc3)cc2s1.Cl` [GW693917A]: the Kinases covered entry in the experiment with KDR was “KDR”. In the case of `CC(C)COC(=O)c1ccc2c(c1)/C(=C/Nc1ccc(S(N)(=O)=O)cc1)C(=O)N2` [GW416981X], the Kinases covered result in the experiment on IKKE was “IKKE”.

In the case of `CNc1nc(Nc2ccc(C(=O)N3CCOCC3)cc2OC)nc2[nH]cc(Cl)c12` [JH-II-127], the Kinases covered entry with LRRK2 is “LRRK2”.

As to `Cl.O=C1Nc2ccc(-c3cccnc3)cc2C1=Cc1cc(Br)c(O)c(Br)c1` [GW429374A], in the experiment with IKBKE, the Kinases covered result is on record as “IKBKE”. `C/C(Nc1ccc(S(N)(=O)=O)cc1)=C1/C(=O)Nc2ccccc21` [GW335962X]: the Kinases covered entry in the experiment on KIT is listed as “KIT”. With `CNC(=O)c1c(F)cccc1Nc1nc(Nc2cc3c(cc2OC)CCN3C(=O)CN(C)C)nc2[nH]ccc12` [GSK1838705], in the experiment with IRR, the Kinases covered entry is given as “IRR”.

On to `NC(=O)c1cccnc1COc1cc(-c2ccc(N3CCOCC3)nc2)cc2ncccc12` [BI01125081], for which, in the experiment with JAK2, the Kinases covered result is “JAK2”. With `CCS(=O)(=O)c1ccc(OC)c(Nc2ncc(-c3cccc(OC)c3)o2)c1` [GW580509X], in the experiment with KIT, the Kinases covered entry was “KIT”. In the case of `C[C@@H]1CCN(C(=O)CO)C[C@@H]1N(C)c1ncnc2[nH]ccc12` [PFE-PKIS 34], the Kinases covered result is “JAK2” in the experiment with JAK2 and “JAK3” with JAK3.

As to `COc1cc2nccc(Nc3ccc(OCc4ccc(NC(C)=O)cc4)cc3)c2cc1OC` [GW440135], the results for the Kinases covered entry in the experiment with KDR and in the experiment with KIT were “KDR” and “KIT”, respectively. As to `Cc1cc(O)cc(C)c1/C=C/c1cncc(C(N)=O)c1` [GW435821X], in the experiment with IKBKE, the Kinases covered result was “IKBKE”.

Take `Nc1ncnc2occ(-c3ccc(NC(=O)Nc4cc(C(F)(F)F)ccc4F)cc3)c12` [GW770249X]: the Kinases covered entry with KDR is given as “KDR”; in the experiment on KIT, “KIT”. Consider `O=C(Nc1cccnc1)c1cc(-c2ccnc(F)c2)ccc1OCc1ccccc1` [GSK2578215], for which the Kinases covered entry in the experiment with LRRK2 is given as “LRRK2”. For the compound `COC[C@@H](C)N[C@H]1CC[C@H](Nc2cc(-c3cccc(NCC4(C#N)CCOCC4)n3)c(Cl)cn2)CC1` [NVP-2], the Kinases covered result in the experiment with IRAK1 is “IRAK1”. With `COc1cc2ncnc(Nc3cccc(Cl)c3F)c2cc1O[C@H]1CC[C@H]([C@@H]2NCCNC2=O)CC1` [BI00133844], the Kinases covered result was “LCK” with LCK and “LYN” with LYN. As to `Cc1cc(NC(=O)c2cccc(NC(=O)/C=C/CN(C)C)c2)ccc1Nc1nccc(-c2cccnc2)n1` [JNK-IN-7], the Kinases covered entry was “IRAK1” in the experiment on IRAK1, “JNK1” with JNK1, “JNK2” in the experiment with JNK2 and “JNK3” in the experiment on JNK3. `COc1cc(/C=N/Nc2ncnc3[nH]ncc23)ccc1O` [GW578748X]: the Kinases covered entry in the experiment on IKBKE is reported as “IKBKE”. With `C[C@@H]1CCNC(=O)c2cc3ccc(C(=O)Nc4nc5ccccc5n4CCCN(C)C)cc3n21` [BI00645435], the Kinases covered entry in the experiment with LRRK2 is reported as “LRRK2”.

For the compound `COc1cc(N2CCN(C(C)C)CC2)ccc1Nc1nc(Nc2ccc(F)cc2C(=O)NC[C@@H](O)CO)c2cc[nH]c2n1` [GSK1392956A], in the experiment with INSR, the Kinases covered result is given as “INSR”. On to `Nc1n[nH]c2ncc(-c3ccccc3)cc12` [SB-517081], for which the Kinases covered entry with KIT was “KIT”.

Regarding `COc1cc(C)c(N(C)C(=O)CN(C)C)cc1Nc1nc(Nc2cccc(F)c2C(N)=O)c2cc[nH]c2n1` [GSK2219385], the Kinases covered entry in the experiment on INSR is reported as “INSR”. Consider `COc1cc(-c2cncc(-c3cnn(C4CCNCC4)c3)c2)cc(OC)c1OC` [K05908], for which the Kinases covered entry in the experiment on LCK is on record as “LCK”. Turning to `CN(C)C(=O)/C(C#N)=C/c1ccc(-c2nc3cnc4[nH]ccc4c3n2C2CCCCC2)o1` [FM-381], the figures for the Kinases covered entry with JAK1 and in the experiment with JAK3 were “JAK1” and “JAK3”, respectively. Take `COc1cc(Nc2nccc(N3CCC(NC(=O)C4COc5ccccc5O4)C3)n2)cc(OC)c1OC` (centres unmarked) [GSK1379761]: in the experiment with JAK2, the Kinases covered entry is given as “JAK2”. Consider `CCc1cc(Nc2nccc(-c3c(-c4ccc(OC)c(C(=O)Nc5c(F)cccc5F)c4)nc4ccccn34)n2)c(OC)cc1N1CCC(N2CCN(S(C)(=O)=O)CC2)CC1` [GSK1904529], for which, in the experiment on INSR, the Kinases covered entry was “INSR”. Turning to `Cn1ccc2ncnc(Oc3ccc(NC(=O)Nc4ccccc4)cc3)c21` [TPKI-69], the figures for the Kinases covered entry with KDR and in the experiment on KIT were “KDR” and “KIT”, respectively. For the compound `CCS(=O)(=O)c1ccc(OC)c(Nc2ncc(-c3cccc(F)c3)o2)c1` [GW621970X], the Kinases covered entry with KIT was “KIT”. For the compound `O=C(O)/C=C/C(=O)O.OCCCNc1nccc(-c2c(-c3ccc(F)cc3)nn3cc(C(F)(F)F)ccc23)n1` [GW569293E], the Kinases covered result in the experiment with LATS1 was “LATS1”. Consider `CN1CCN(C(=O)c2ccc(NC(=O)Nc3ccc(N(C)c4ccnc(Nc5ccc(CS(C)(=O)=O)cc5)n4)cc3)cc2)CC1.Cl` [GW830263A], for which the Kinases covered result with KDR was “KDR”.
